Among all 310,000 compounds or so, about 14,000 (4.5%) showed an effect of 50% or more. The effect is printed as a negative number. This is one part of a sample in which strong results are shown more often than they occur.
biological target: human ether-à-go-go-related gene (hERG) potassium channel (human, UniProt Q12809); experiment: primary screen, population patch clamp on CHO cells stably expressing hERG; higher = less effect of the substance
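Also: peak tail current of the secondary pulse compared with the same well before compound.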

human ether-à-go-go-related gene (hERG) potassium channel, sequence (Q12809 whole entry, looked up): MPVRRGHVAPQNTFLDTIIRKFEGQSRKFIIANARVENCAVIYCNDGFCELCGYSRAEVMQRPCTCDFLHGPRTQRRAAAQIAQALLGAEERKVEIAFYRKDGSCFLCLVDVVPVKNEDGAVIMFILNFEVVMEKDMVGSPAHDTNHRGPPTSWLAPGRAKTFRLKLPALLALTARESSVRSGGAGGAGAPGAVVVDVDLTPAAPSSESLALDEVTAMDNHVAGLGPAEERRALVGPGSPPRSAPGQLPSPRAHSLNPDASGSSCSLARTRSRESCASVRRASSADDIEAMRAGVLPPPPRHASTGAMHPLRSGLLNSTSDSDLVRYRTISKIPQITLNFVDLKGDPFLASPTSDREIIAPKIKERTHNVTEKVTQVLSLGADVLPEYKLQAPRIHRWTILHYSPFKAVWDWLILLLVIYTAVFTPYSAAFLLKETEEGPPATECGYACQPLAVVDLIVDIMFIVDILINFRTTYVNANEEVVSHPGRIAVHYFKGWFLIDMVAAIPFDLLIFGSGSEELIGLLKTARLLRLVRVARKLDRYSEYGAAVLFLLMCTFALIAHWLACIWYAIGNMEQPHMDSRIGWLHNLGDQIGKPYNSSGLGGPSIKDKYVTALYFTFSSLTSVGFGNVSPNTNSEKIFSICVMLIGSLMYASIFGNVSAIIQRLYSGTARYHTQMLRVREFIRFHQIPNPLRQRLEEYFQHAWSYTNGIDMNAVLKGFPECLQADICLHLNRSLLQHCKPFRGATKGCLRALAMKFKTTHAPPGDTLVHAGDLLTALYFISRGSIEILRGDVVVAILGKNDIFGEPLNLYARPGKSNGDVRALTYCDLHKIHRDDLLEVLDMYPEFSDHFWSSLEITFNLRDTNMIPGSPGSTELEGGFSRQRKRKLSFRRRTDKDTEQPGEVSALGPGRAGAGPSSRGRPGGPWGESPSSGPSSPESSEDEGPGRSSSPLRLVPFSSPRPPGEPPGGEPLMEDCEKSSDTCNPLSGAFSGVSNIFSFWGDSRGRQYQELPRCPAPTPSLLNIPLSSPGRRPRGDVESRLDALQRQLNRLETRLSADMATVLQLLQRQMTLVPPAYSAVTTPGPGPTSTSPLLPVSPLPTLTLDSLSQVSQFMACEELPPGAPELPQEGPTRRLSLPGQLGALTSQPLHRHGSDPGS

Compound | hERG current change (%, negative = inhibition) at 10uM
CN(C(=O)N1CCN(c2ccccn2)CC1)c1ccccc1 | 7.47%
COc1cc(OC)cc(C(=O)N[C@H](C(=O)Nc2ccc3c(c2)OCO3)C(C)C)c1 | 11%
COc1cccc(CN2CCC(C(=O)N3CCN(Cc4ccc5c(c4)OCO5)CC3)CC2)c1 | -19.8%
O=C(O)C1=C[C@@H](c2ccc(Br)cc2)C[C@@H](OCc2ccc(CO)cc2)O1 | 18.2%
CCCn1nc(C(=O)NC2CC2)c2ccccc2c1=O | -19.8%
Cc1nc([N+](=O)[O-])c(N2CCOCC2)n1Cc1ccccc1 | 9.64%
Cn1c(SCC(=O)NCCN2C(=O)CSC2=O)nc2ccccc2c1=O | -2.05%
O=[N+]([O-])c1ccc(N2CCN(CCOc3nonc3-c3ccccc3)CC2)c(Cl)c1 | -4.17%
Cc1nnc(NC(=O)c2cc(S(=O)(=O)N3CCCCC3)ccc2Cl)s1 | 14.6%
COc1cc2c(c(OC)c1OC)C(=O)CC2 | 15.6%
COc1ccccc1C(=O)Nc1ccnn1C1CCN(C(C)CSC)CC1 (stereo not shown) | -67%
CSc1nc(C)cc(C)c1C(N)=O | 8.49%
CCOc1ccc(NC(=S)N2CCC(N(C)CCN3CCOCC3)CC2)cc1 | -15.9%
COc1cc2[nH]c(C(=O)N3CCN(c4ccc(F)cc4)CC3)cc2c(OC)c1OC | 17.9%
CCOC(=O)COc1cccc2c(=O)n(CC(=O)N3CCN(C(=O)OCC)CC3)ccc12 | 7.65%
O=S1(=O)C=CC(Nc2ccccc2)C1 (stereo not shown) | -76%
CCCCCC(=O)Nc1c2c(nc3ccccc13)CCC2 | -45.7%
COc1cccc(N2CC(C(=O)N3CCC4(CC3)CC(=O)c3ccccc3O4)CC2=O)c1 (stereo not shown) | -53.5%
O=C(N/C(=C\c1ccc(Cl)cc1)C(=O)N1CCOCC1)c1ccco1 | -31.4%
CCn1nc(C)c(NS(=O)(=O)c2ccc(C)cc2)c1C | -0.126%
CCOc1ccc(N2CC(C(=O)Nc3ccccc3C(=O)NC3CC3)CC2=O)cc1 (stereo not shown) | -76.7%
CCOC(=O)c1cnc(Nc2nc3ccccc3o2)nc1CSc1nnc(C)s1 | -5.06%

Compound | hERG current change (%, negative = inhibition) at 10uM
NC(=O)c1ccccc1NC(=O)CN1CCN(Cc2ccc(Cl)cc2Cl)CC1 | -76.1%
Cc1cc(=O)oc(C)c1C(=O)Nc1ccc2nsnc2c1 | 9.45%
O=C(CCNC(=O)c1ccc(Cl)cc1)Nc1cccc(S(=O)(=O)N2CCCCC2)c1 | -46%
Cc1c(C)c2ccc(OC(C)C(=O)N3CC[C@@]4(O)CCCC[C@H]4C3)cc2oc1=O (stereo partly shown) | -11.2%
Cl.c1ccc(CNc2ncnc3ccccc23)cc1 | 4.3%
O=C(O)C(=O)O.c1ccc(CCN(Cc2ccccc2)C2CCN(C3CCCC3)CC2)cc1 | -77%
CC1CCCCC1NC(=O)COC(=O)/C=C/c1ccco1 (stereo not shown) | -1.9%
CCCOc1ccc(NC(=O)CC2C(=O)OCC3CCCCN32)cc1 (stereo not shown) | -4.12%
Cc1nonc1OCCNc1ccc([N+](=O)[O-])c2cccnc12 | -18%
CCOc1cc2c(Cl)ncnc2c(OCC)c1OCC | 23.3%
O=C(CSc1nnc(-c2cccnc2)n1Cc1ccccc1)NCc1ccccc1 | -14.1%
CCCNS(=O)(=O)c1ccc(OCC(=O)N2CCc3ccccc3C2)c(C)c1 | -65.9%
O=C(Nc1cccc(OCC(=O)N2CCOCC2)c1)c1cccc([N+](=O)[O-])c1 | 25.9%
CC(OC(=O)c1cccc([N+](=O)[O-])c1)C(=O)NCc1ccc2c(c1)OCO2 (stereo not shown) | -11.4%
CC1=C/C(=N\NC(=O)c2ccccc2)CC1 | -53.1%
COc1ccccc1CC(=O)N(Cc1ccccc1)c1ccc(C)cc1 | -16%
Br.CC(C)(C)c1cc(C2=CSC3=NCCN23)cc(C(C)(C)C)c1O | -76.2%
O=S(=O)(c1ccccc1)N1CCN(C(=S)NCc2ccccc2)CC1 | -50.3%
O=C(NC1CCN(Cc2ccc(Cl)cc2)CC1)c1cn(-c2ccccc2)nc1-c1cccnc1 | -75.1%
CCN(CC)S(=O)(=O)c1ccc(C(=O)OCCNC(=O)c2cccnc2)cc1 | -2.68%
CN(c1ccccc1)S(=O)(=O)c1ccc(Cl)c(C(=O)Nc2ccncc2)c1 | -5.35%
COc1ccccc1Nc1nc(N)nc(CCl)n1 | 3.4%

Compound | hERG current change (%, negative = inhibition) at 10uM
Br.Oc1ccc(C2CNCCc3c2cc(O)c(O)c3Cl)cc1 (stereo not shown) | -3.12%
O=C(N/N=C/c1ccncc1)c1ccc(NS(=O)(=O)c2cccs2)cc1 | 8.88%
Cc1ccc(C(=O)Nc2ccccc2C(=O)NCc2ccccc2)cc1 | 5.63%
COc1cc(CNc2ccc3c(c2)CCC3)cc(OC)c1O | 12.2%
CCCS(=O)(=O)N1CCCC(C(=O)NCCCN2CCN(c3ccccc3F)CC2)C1 (stereo not shown) | -21.1%
COc1ccc2oc(C)c(C(=O)NN)c2c1 | -1.4%
COCCCn1c(=N)c(C(=O)NCC2CCCO2)cc2c(=O)n3cccc(C)c3nc21 (stereo not shown) | -73.1%
O=C(c1cn(-c2ccccc2)nc1-c1ccc(F)cc1)N1CCCCC1 | -10.6%
CCN(c1ccccc1)S(=O)(=O)c1ccc(Cl)c(NC(=O)COC(=O)c2ccc(O)cc2)c1 | 6.44%
COc1ccc(N(CC(=O)NCCSc2ccccn2)S(=O)(=O)c2ccc(C)cc2)cc1OC | -17.7%
CCOc1ccc(CCNC(=O)c2ccc(CS(=O)Cc3ccc(Cl)cc3)o2)cc1 (stereo not shown) | -14.1%
COc1ccc(OC)c(CNCCc2ccc(OC)c(OC)c2)c1.O=C(O)C(=O)O | 5.38%
c1ccc(Cn2cc(CN3CCCCO3)c(-c3ccc4c(c3)OCO4)n2)cc1 | -1.3%
Cc1cc(C)nc(N2CCC(C(=O)NC3CCCc4ccccc43)CC2)n1 (stereo not shown) | 17.6%
CCOc1cccc2sc(N(CCN(CC)CC)C(=O)c3ccc(S(=O)(=O)N4CCCC4)cc3)nc12.Cl | -24.2%
CCCCn1nc(C(=O)N(CC)CC(=O)Nc2c(F)cccc2F)c2ccccc2c1=O | -7.72%
CCCCNS(=O)(=O)c1ccc2nc(-c3cccnc3)cc(C(=O)NC(C)C)c2c1 | 16.7%
COc1ccc(OC)c(NC(=O)C2CC(=O)N(c3ccccc3)C2)c1 (stereo not shown) | 5.86%
COc1ccc(/C=N/N2CCOCC2)cc1Cn1nc(C)c([N+](=O)[O-])c1C | -10.8%
COc1ccccc1C(=O)NCC(=O)NC(C)c1ccc(-n2ccnc2)cc1 (stereo not shown) | -66.4%
Cc1sc2ncnc(NCC(c3ccco3)N3CCCC3)c2c1C (stereo not shown) | -51.5%
CC(=O)NCCOC(=O)c1nn(Cc2ccccc2)c(=O)c2ccccc12 | -22.4%

Compound | hERG current change (%, negative = inhibition) at 10uM
CCOCCNC(=O)c1ccccc1C(=O)NCCOCC | -11.1%
NC(=O)C(c1ccccc1)c1ncc(C(F)(F)F)cc1Cl (stereo not shown) | 4.88%
O=C(NC1CCCCC1)N1CCCC(c2nc(-c3cccs3)no2)C1 (stereo not shown) | -10.5%
Cc1ccc(C(=O)NC2CCN(C(=O)Nc3ccc(F)cc3)CC2)cc1 | 1.24%
C/C(=N\NC(=O)c1csc(C)c1C)c1ccc(Cl)s1 | -0.674%
Cc1ccc(NC(=S)NC2CC3CCCC(C2)N3Cc2ccco2)cc1 (stereo not shown) | -52.8%
CCn1c(P(C)(=O)[O-])nc2ccccc21.[Na+] | 8.91%
C/C=C(\C)C(=O)NCCN1C2=NC[C@H](C(C)C)N2C[C@H]1Cc1ccc(O)cc1 | 23.1%
Cc1cccc2sc(N(CCCN(C)C)C(=O)c3ccc(Cl)s3)nc12.Cl | -69.7%
CC(=NCCc1c[nH]c2ccccc12)c1c(O)n(Cc2ccccc2)c(=O)[nH]c1=O | 0.859%
Cn1cc(CN2CCCC(CNC(=O)c3ccc4c(c3)OCO4)C2)c2ccccc21 (stereo not shown) | -43.6%
CN(Cc1cccs1)C(=O)CCCc1c[nH]c2ccccc12 | -1.49%
Cc1c(C)n(-c2ccccc2)c2ncnc(NCCCN(C)C)c12 | 0.841%
CCOC(=O)CCNC(=O)N1CCCC(C(=O)c2cc(C)c(OC)c(C)c2)C1 (stereo not shown) | 5.81%
CC(=O)n1cc([C@H]2C=C(C(=O)O)O[C@@H](OCCCCO)C2)c2ccccc21 | 0.0595%
CCN(CC)c1cc(Oc2ccccc2)ncn1 | -9.54%
CCOc1ccc(S(=O)(=O)Nc2cccc(C(=O)NCC3(N4CCCCC4)CCCCC3)c2)cc1 | -71.6%
COc1ccc(CCNC(=O)c2cccc(S(=O)(=O)N3CCOCC3)c2)cc1OC | 1.15%
O=C(CC(NS(=O)(=O)c1ccc(Cl)cc1)c1ccco1)NC1CCCC1 (stereo not shown) | -8%

— PMC4336329 (PLoS ONE, 2015)
